The campaign covered roughly 34,000 compounds. Fewer than 10 were called active.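 The calls were made as follows: active = primary screen hit, no activity in plain HEK293 cells, and in GIRK2-only cells above 5% efficacy rising with concentration; inactive = the rest, including fluorescent compounds.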 The list is a sample of the results.
Target: G protein-activated inward rectifier potassium channel 2 (Homo sapiens) (UniProt P48051)
Assay: GIRK2 activation atop partial GPCR stimulation – cell-based, HEK293, thallium flux, summary (AID 1259324)
Settings: HEK293 GIRK2/NPY4 cells, thallium flux fluorescence

Chain of G protein-activated inward rectifier potassium channel 2 (Homo sapiens) (P48051 whole entry, looked up): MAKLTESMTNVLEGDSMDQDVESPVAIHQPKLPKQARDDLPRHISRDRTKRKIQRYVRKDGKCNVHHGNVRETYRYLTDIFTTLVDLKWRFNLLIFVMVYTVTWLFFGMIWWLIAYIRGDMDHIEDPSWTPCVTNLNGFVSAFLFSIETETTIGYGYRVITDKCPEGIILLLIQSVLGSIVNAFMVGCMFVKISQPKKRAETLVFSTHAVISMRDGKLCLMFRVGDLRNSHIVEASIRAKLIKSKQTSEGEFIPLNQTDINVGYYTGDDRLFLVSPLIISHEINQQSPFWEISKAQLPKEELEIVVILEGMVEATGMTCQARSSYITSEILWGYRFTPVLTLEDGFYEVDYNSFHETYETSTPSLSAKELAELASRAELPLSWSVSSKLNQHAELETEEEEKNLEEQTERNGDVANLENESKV

SMILES | outcome
COc1ccc(NC(=O)c2ccc(C(F)(F)F)cc2)cc1N1CCCC1=O | inactive
O=C(NC1CC(=O)N(C2CC2)C1)c1ccc(-n2cccc2)cc1 (configuration not stated) | inactive
O=C(c1cccc(Cl)c1)N1CCOC(c2ccc(C(F)(F)F)cc2)C1 (configuration not stated) | inactive
CC1CCN(C(=O)CN2CCN(c3nccn3-c3cccc(Cl)c3)CC2)CC1 | inactive
COc1cccc(C(=O)NNC(=O)c2ccc(=O)n(Cc3ccccc3)c2)c1OC | inactive
O=C(NCCCO)C(=O)Nc1ccc2c(c1)OCCO2 | inactive
O=C(CSc1nc2ccsc2c(=O)n1CCc1ccccc1)Nc1ccccc1F | inactive
COCCNc1oc2c(c1-c1ccc([N+](=O)[O-])cc1)c(=O)oc1ccc(C)cc12 | inactive
O=C(CN1CCOCC1)Nc1ccccc1-c1nc2ccccc2[nH]c1=O | inactive
O=S1(=O)CCC(n2nc(-c3ccco3)cc2NS(=O)(=O)c2cccc(Cl)c2)C1 (configuration not stated) | inactive
CC(C)(C)OC(=O)C1=NN(c2ccc(Cl)cc2)c2ncccc2S1(=O)=O | inactive
CCn1nnc2c(NCc3ccccc3OC)ncnc21 | inactive
Cc1ccc(C(CNC(=O)C(=O)NCc2ccccc2)N2CCOCC2)cc1 (configuration not stated) | inactive
CS(=O)(=O)N1CCN(CCNC(=O)c2ccc([N+](=O)[O-])o2)CC1 | inactive
O=C(NCc1cccs1)C(=O)NCC1CCN(C(=O)/C=C/c2ccco2)CC1 | inactive
O=C(NCc1cccs1)C(=O)NCC1CCCO1 (configuration not stated) | inactive
COc1ccc(OC)c(CNC(=O)c2snc(-c3cccc(F)c3)c2N)c1 | inactive
COc1ccc(CCNC(=O)COc2ccccc2Br)cc1OC | inactive
COc1cc(C)c(C)cc1S(=O)(=O)N1CCN(c2ccc(-c3cccnc3)nn2)CC1 | inactive
COc1ccc(S(=O)(=O)CCCC(=O)Nc2nc(-c3ccc([N+](=O)[O-])cc3)cs2)cc1 | inactive
Cc1nc(NCCNC(=O)Nc2ccccc2)cc(-n2cccn2)n1 | inactive
CCN1CCc2nc(-c3ccccc3)n(CC(=O)Nc3cc(OC)cc(OC)c3)c(=O)c2C1 | inactive
O=C(NCCC1=CCCCC1)C(=O)Nc1cccc(N2CCCCC2=O)c1 | inactive

SMILES | outcome
O=C(CN1CC(c2nc(-c3ccsc3)no2)C1)NCCc1ccccc1 | inactive
Cc1nn(-c2nc(C)c(C)c(=O)[nH]2)c(C)c1CCC(=O)Nc1ccc(C(F)(F)F)cc1 | inactive
O=C(Cc1ccc(NS(=O)(=O)C2CC2)cc1)NCC(F)(F)F | inactive
O=C(Cc1csc(-n2cccc2)n1)Nc1nc2ccccc2s1 | inactive
Cc1cccc(NC(=O)N2CCN(c3ccc4nnc(C5CC5)n4n3)CC2)c1C | inactive
CCOc1ccc2nc(NC(=O)Cn3cnc(C(C)C)cc3=O)sc2c1 | inactive
Cc1ccc(-n2ccnc2N2CCN(C(=O)c3ccccc3)CC2)cc1 | inactive
CS(=O)(=O)N1CCC(C(=O)Nc2nc3ccc(F)cc3s2)CC1 | inactive
Cc1nc(-c2cccc(NC(=O)Cc3c(C)[nH]c(=O)[nH]c3=O)c2)cs1 | inactive
COc1cc(COCC2CCN(C(=O)/C=C/c3ccccc3Cl)CC2)cc(OC)c1 | inactive
O=C(c1ccc([N+](=O)[O-])o1)N1CCN(Cc2nnnn2-c2ccc(F)c(F)c2)CC1 | inactive
CC(C)(C)CN(C(=O)c1ccco1)c1ccncc1 | inactive
COc1ccccc1CNC(=O)C1CN(C(C)=O)C1 | inactive
Cc1ccccc1C(=O)NCCNC(=O)c1ccc(NC(=O)C(C)C)cc1 | inactive
O=C(Nc1cccs1)N1CCN(c2ccc(-c3ccco3)nn2)CC1 | inactive
CC(C)CCn1nc2ccc(S(=O)(=O)N3CCOCC3)cn2c1=O | inactive
Cn1nnc2c(N3CCN(C(=O)NCCOc4ccccc4)CC3)ncnc21 | inactive
COc1ccc(NC(=O)C(=O)NCCC(c2ccccc2)c2ccccc2)c(OC)c1 | inactive
Cc1ccc(Nc2ccc(NC(=O)/C=C/c3ccccc3)cc2)nn1 | inactive
CCOc1cccc2sc(N(CCN3CCOCC3)C(=O)c3ccco3)nc12 | inactive
COc1ccc(C=O)cc1Cn1c(=O)n(CCCCC(=O)NCC(C)C)c(=O)c2ccccc21 | inactive
COc1cc(OC)cc(-n2c(-c3ccco3)nc3nc4ccccc4nc32)c1 | inactive
Cc1ccc2nc(C3CC(=O)N(c4ccccc4)C3)[nH]c2c1 (configuration not stated) | inactive

SMILES | outcome
COc1ccc(CCNC(=O)Cn2nc(-c3ccc(Cl)cc3)ccc2=O)cc1 | inactive
O=C(NN1CCOCC1)c1ccc(N2CCC(Cc3ccccc3)CC2)nn1 | inactive
CS(=O)(=O)N1CCCCC1C(=O)Nc1nc(-c2ccccn2)cs1 (configuration not stated) | inactive
O=C(NCCCN1CCOC(c2ccccc2)C1)c1cc2ccccc2oc1=O (configuration not stated) | inactive
COc1ccc(NC(=O)NCC(C)(O)C2CC2)cc1OC (configuration not stated) | inactive
CSc1cccc(NC(=O)NCCNc2cc(-n3cccn3)ncn2)c1 | inactive
CSc1ccccc1CN1CCC(CNC(=O)c2ccc(S(=O)(=O)N(C)C)cc2)CC1 | inactive
COc1ccc(N2C(=O)CN(CCC3=CCCCC3)C3CS(=O)(=O)CC32)cc1Cl (configuration not stated) | inactive
COc1cc(NC(=O)CSC2=NC3(CCCC3)N=C2c2ccccc2)cc(OC)c1 | inactive
Cc1ccc(N2CC(C(=O)NCC3CCN(S(=O)(=O)C4CC4)CC3)CC2=O)cc1C (configuration not stated) | inactive
Cc1cc(-c2nnc(NC(=O)C(c3ccccc3)c3ccccc3)o2)nn1C | inactive
CCOC(=O)CNC(=O)C1COCC(=O)N1Cc1ccccc1 (configuration not stated) | inactive
COc1ccc(CCNC(=O)CCc2sc(C)nc2-c2cccs2)cc1 | inactive
O=S(=O)(N1CCCCCC1)N1CCN(c2ccccc2F)CC1 | inactive
CCOC(=O)c1cn[nH]c1S(=O)(=O)NCc1ccccn1 | inactive
CSc1cccc(-n2nnc(C(=O)OCc3nc(-c4ccccc4)oc3C)c2C)c1 | inactive
CN(C)C(CNC(=O)C(C)(C)C)c1ccccc1Cl (configuration not stated) | inactive
CC(C)CCn1nc2ccc(S(=O)(=O)N3CCCCC3)cn2c1=O | inactive
COc1ccc(NC(=O)Cn2cc(-c3ccccc3)c(N(C)C)n2)cc1OC | inactive
Cc1cc(NC(=O)C(=O)c2c(C)[nH]c3ccccc23)n(-c2nc(-c3cccs3)cs2)n1 | inactive
COc1ccc(NC(=O)c2ccccc2SC)cc1N1CCCCC1=O | inactive
